Data on 71 compounds can be found in the supplement of paper PMC11060735.

Where a name gives a salt, the structure may show the parent alone. ± gives the standard deviation of the averaged measurements. In all, about 1,800 compounds were measured (“GFP- (p16Ink4a-) cell count relative to negative-control wells”: median about 0.99, lowest 2% from about 0.5 on). Only a selection was taken, and the lowest values are over-represented in it overall.

The test system of the test is mouse p16Ink4a+/- lung fibroblasts (INKBRITE, bleomycin-injured). In words: GFP- (p16Ink4a-) cell count relative to negative-control wells (fold of vehicle); higher = more p16Ink4a- cells surviving. Conditions: 1 µM; 3 days.
`NC(=O)N1c2ccccc2CC(=O)c2ccccc21` [Oxcarbazepine, Trileptal] had a GFP- of 1.06.
Under `Cn1cc(C2=C(c3ccc(Cl)cc3Cl)C(=O)NC2=O)c2ccccc21` stands 0.845; under `CC1(C)CCC2=C(O1)c1ccccc1C(=O)C2=O` [beta-Lapachone], 1.08; under `Cc1cc(C)c2c(c1)[C@@H](N(Cc1cc(C(F)(F)F)cc(C(F)(F)F)c1)c1nnn(C)n1)CCCN2C[C@H]1CC[C@H](C(=O)O)CC1` [Evacetrapib], 0.993.
`Cc1cccc(C)c1OCC(=O)N[C@@H](Cc1ccccc1)[C@@H](O)C[C@H](Cc1ccccc1)NC(=O)[C@H](C(C)C)N1CCCNC1=O` [Lopinavir] came in with a GFP- of 0.947.
On to `CCOC(=O)C1=C(C)N=C(C)/C(=C(/O)OCC)C1c1ccccc1/C=C/C(=O)OC(C)(C)C` (stereo unspecified) [Lacidipine], for which the GFP- stood at 1.08.
Under `C[C@@H](CN1CC(=O)NC(=O)C1)N1CC(=O)NC(=O)C1` [Dexrazoxane] stands 0.899; under `O=C(c1ccc(F)cc1)C1CCN(CCn2c(=O)[nH]c3ccccc3c2=O)CC1` [Ketanserin Tartrate], 0.924; under `CC(C)C[C@H](NC(=O)[C@H](Cc1ccccc1)NC(=O)c1cnccn1)B(O)O` [Bortezomib], 0.294.
The same measure for `N#Cc1ccc2[nH]cc(CCCCN3CCN(c4ccc5oc(C(N)=O)cc5c4)CC3)c2c1` [Vilazodone]: 1.07; for `CC(C)c1ccc(NC(=O)Cn2cnc3c2c(=O)n(C)c(=O)n3C)cc1`: 0.98; for `Cc1ccc(-n2sc(=O)n(Cc3ccc(F)cc3)c2=O)cc1`: 1.1.
The same measure for `CCO/C(O)=C1\C(C)=NC(C)=C(C(=O)OC)C1c1cccc([N+](=O)[O-])c1` (stereo unspecified) [Nitrendipine]: 1.18; for `CN1CCCC(n2nc(Cc3ccc(Cl)cc3)c3ccccc3c2=O)CC1` (stereo unspecified) [Azelastine, Azelastine Hydrochloride]: 1; for `CC1(C)Cc2c(-c3ccccc3)c(-c3ccc(Cl)cc3)c(CC(=O)O)n2C1` [Licofelone]: 0.892.
The compound `COc1cc(-c2cc3ccccc3[nH]2)[nH]c1/C=C1\N=C(C)C=C1C` [Obatoclax Mesylate] returned a GFP- of 0.249.
For `COc1ccc(CNc2nc(N3CCC[C@H]3CO)ncc2C(=O)NCc2ncccn2)cc1Cl` [Avanafil], the GFP- was 1.06.
Consider `O=C(NC(Cc1cc(O)nc2ccccc12)C(=O)O)c1ccc(Cl)cc1` (stereo unspecified) [Rebamipide], for which the GFP- is 1.02.
The same measure for `COC(=O)Nc1nc2cc(C(=O)c3ccc(F)cc3)ccc2[nH]1` [Flubendazole]: 0.933; for `CCOC(=O)[C@H]1O[C@@H]1C(=O)N[C@@H](CC(C)C)C(=O)NCCC(C)C` [Aloxistatin]: 0.833; for `c1cnc2cc3c(cc2n1)C1CNCC3C1` [Varenicline Tartrate]: 0.907.
Under `CN1CCC(NC(=O)c2cc(-c3c(O)cc(O)cc3Oc3ccc([N+](=O)[O-])cc3)on2)CC1` stands 1.03.
Under `CNCC[C@@H](Oc1ccccc1C)c1ccccc1` [Atomoxetine] stands 1.04; under `Cc1cc(NS(=O)(=O)c2ccc(N)cc2)no1` [Sulfamethoxazole], 0.967.
In turn, `CC(C)N(CCC(=O)c1ccc2ccccc2c1)Cc1ccccc1` yielded a GFP- of 0.897 ± 0.031.
The same measure for `Cc1nc(NC(=O)N2CCC[C@H]2C(N)=O)sc1-c1ccnc(C(C)(C)C(F)(F)F)c1`: 0.875; for `C#Cc1cccc(Nc2ncnc3cc(OCCOC)c(OCCOC)cc23)c1` [Erlotinib]: 0.287.
Under `Cc1coc2c1C(=O)C(=O)c1c-2ccc2c(C)cccc12` [Tanshinone I] stands 1.03.
`O=C1Nc2ccc(I)cc2/C1=C/c1cc(Br)c(O)c(Br)c1` registered a GFP- of 1.02.
`Cn1ncnc1[C@H]1c2nnc(O)c3cc(F)cc(c23)N[C@@H]1c1ccc(F)cc1` showed a GFP- of 0.616 ± 0.066.
`CNC(=O)c1ccccc1Nc1nc(Nc2ccc(N3CCOCC3)cc2OC)ncc1Cl` displayed a GFP- of 0.742.
The same measure for `CC(C)(C)c1nc(-c2cccc(NS(=O)(=O)c3c(F)cccc3F)c2F)c(-c2ccnc(N)n2)s1` [Dabrafenib]: 0.448; for `Cc1cc(NC(=O)Nc2ccc(N(C)C)cc2)c2cc(F)cc(F)c2n1`: 1.15; for `Oc1ccc(-c2nc(-c3ccc(F)cc3)c(-c3ccncc3)[nH]2)cc1`: 1.02.
The same measure for `CCN(CC)C(=S)SSC(=S)N(CC)CC` [Disulfiram]: 0.453.
Under `Cn1cc(-c2ccc3nnc(Sc4ccc5ncccc5c4)n3n2)cn1` stands 0.95; under `COc1cc(Nc2ncc(F)c(Nc3ccc4c(n3)N(COP(=O)(O)O)C(=O)C(C)(C)O4)n2)cc(OC)c1OC` [Fostamatinib], 0.771; under `C[C@@]1(C(=O)Nc2ccc(F)nc2)CCCN1c1nc(Nc2cc(C3CC3)[nH]n2)c2cccn2n1`, 0.776.
Compound `OC[C@@H](O)CN1CCN(c2ccccc2)CC1` [Levodropropizine] displayed a GFP- of 1.05.
As to `Cc1nc(O)c2cc(CN(C)c3ccc(C(=O)N[C@@H](CCC(=O)O)C(=O)O)s3)ccc2n1` [Raltitrexed], the GFP- is 1.01.
The same measure for `Cn1c(=O)n(-c2ccc(C(C)(C)C#N)cc2)c2c3cc(-c4cnc5ccccc5c4)ccc3ncc21` [Dactolisib]: 0.74.
As to `Cc1ccnc2c1NC(=O)c1cccnc1N2C1CC1` [Nevirapine], the GFP- was 1.06.
The same measure for `COc1cc(N2CCC(N(C)C)CC2)ccc1Nc1ncc(Cl)c(Nc2ccccc2P(C)(C)=O)n1`: 1.08; for `O=S(=O)(c1ccccc1)N(CC(F)(F)F)c1ccc(C(O)(C(F)(F)F)C(F)(F)F)cc1`: 0.972; for `CS(=O)(=O)OCCCCOS(C)(=O)=O` [Busulfan]: 0.83.
The same measure for `COc1nc(C)cnc1NS(=O)(=O)c1cccnc1-c1ccc(-c2nnco2)cc1` [Zibotentan]: 1.19; for `CC1=NC(N)=C(C(=O)OC2CN(C(c3ccccc3)c3ccccc3)C2)C(c2cccc([N+](=O)[O-])c2)/C1=C(/O)OC(C)C` (stereo unspecified) [Azelnidipine]: 1.11; for `Cc1ccc(Cl)cc1N(CC(=O)Nc1c(F)cccc1F)S(C)(=O)=O`: 1.06.
The same measure for `C[C@]12CC[C@@H]3c4ccc(O)cc4C[C@@H](CCCCCCCCCS(=O)CCCC(F)(F)C(F)(F)F)[C@H]3[C@@H]1CC[C@@H]2O` (stereo partly specified) [Fulvestrant]: 1.15; for `Cc1c(-c2ccccc2)oc2c(C(=O)OCCN3CCCCC3)cccc2c1=O` [Flavoxate]: 1.1; for `Cn1cc(-c2ccc3ncc(Cc4ccc5ncccc5c4)n3n2)cn1`: 1.01.
The compound `CO[C@H]1C(=O)[C@]2(C)[C@@H](OC)C[C@H]3OC[C@@]3(OC(C)=O)[C@H]2[C@H](OC(=O)c2ccccc2)[C@]2(O)C[C@H](OC(=O)[C@H](O)[C@@H](NC(=O)OC(C)(C)C)c3ccccc3)C(C)=C1C2(C)C` [Cabazitaxel] gave a GFP- of 0.558.
The same measure for `COc1cc2nccc(Oc3ccc(NC(=O)Nc4ccc(F)cc4F)c(F)c3)c2cc1OC`: 0.466.
Under `C[C@]12CC[C@H](O)CC1=CCC1C2CC[C@]2(C)C(n3cnc4ccccc43)=CCC12` (stereo partly specified) [Galeterone] stands 1.11; under `CCn1cc(C(=O)O)c(=O)c2ccc(C)nc21` [Nalidixic Acid], 0.895.
The same measure for `O=C1CCC[C@@H]2[C@H]3CCC[N+]4([O-])CCC[C@@H](CN12)[C@@H]34` (stereo partly specified) [Oxymatrine]: 1.08; for `Cn1c(=O)cc(N2CCC[C@@H](N)C2)n(Cc2ccccc2C#N)c1=O` [Alogliptin]: 0.943; for `CC(=O)[C@]1(O)Cc2c(O)c3c(c(O)c2[C@@H](O[C@H]2C[C@H](N)[C@H](O)[C@H](C)O2)C1)C(=O)c1ccccc1C3=O` [Idarubicin, Idarubicin Hydrochloride]: 0.224.
`CC[C@H]1OC(=O)[C@H](C)[C@@H](O[C@H]2C[C@@](C)(OC)[C@@H](O)[C@H](C)O2)[C@H](C)[C@@H](O[C@@H]2O[C@H](C)C[C@H](N(C)C)[C@H]2O)[C@](C)(O)C[C@@H](C)/C(=N/OCOCCOC)[C@H](C)[C@@H](O)[C@]1(C)O` [Roxithromycin] displayed a GFP- of 0.988.
The same measure for `COc1cc([C@@H]2c3cc4c(cc3[C@@H](O[C@@H]3O[C@@H]5CO[C@@H](C)O[C@H]5[C@H](O)[C@H]3O)[C@H]3COC(=O)[C@H]23)OCO4)cc(OC)c1O` [Etoposide]: 0.985; for `COc1ccc2c(c1)c(CC(=O)N1CCOCC1)c(C)n2C(=O)c1ccc(Cl)cc1`: 1.15; for `COc1ccc(C[C@H](NC(=O)[C@H](C)NC(=O)CN2CCOCC2)C(=O)N[C@@H](Cc2ccccc2)C(=O)[C@]2(C)CO2)cc1`: 0.791.
Under `CC1(C)O[C@@H]2C[C@H]3[C@@H]4CCC5=CC(=O)CC[C@]5(C)[C@@]4(F)[C@@H](O)C[C@]3(C)[C@]2(C(=O)CCl)O1` [Halcinonide] stands 1.02.
Under `C[C@]12C=CC(=O)C=C1CC[C@H]1[C@@H]3C[C@@H](O)[C@](O)(C(=O)CO)[C@@]3(C)C[C@H](O)[C@@]12F` [Triamcinolone] stands 0.986; under `C=CC[N+]1([C@H]2C[C@H]3[C@@H]4CC[C@H]5C[C@H](O)[C@@H](N6CCOCC6)C[C@]5(C)[C@H]4CC[C@]3(C)[C@H]2OC(C)=O)CCCC1` [Rocuronium], 0.894.
With `O=c1cc(-c2ccccc2)oc2cc(O)cc(O)c12` [Chrysin], the GFP- amounted to 0.996.
Under `CN(C)c1ccc(C(=C2C=CC(=[N+](C)C)C=C2)c2ccc(N(C)C)cc2)cc1` [Gentian Violet] stands 0.494; under `O=S(=O)(O)c1cc(O)ccc1O` [Ethamsylate], 0.995.
The same measure for `CC(C)CN(C[C@@H](O)[C@H](Cc1ccccc1)NC(=O)O[C@H]1CCOC1)S(=O)(=O)c1ccc(N)cc1` [Amprenavir]: 1.01.
The same measure for `CCc1cnn2c(NCc3ccc[n+]([O-])c3)cc(N3CCCC[C@H]3CCO)nc12` [Dinaciclib]: 0.383; for `C=CC(=O)Nc1ccc2ncnc(Nc3cccc(Br)c3)c2c1`: 0.994.
